In PubChem BioAssay (NCATS):
Records with an inconclusive call do not appear. A call without a number means that no potency is given here. The source made the active and inactive calls. Calls follow the shape of the dose curve; as a rule, active = well fitted curve in the direction sought with a large enough effect; inconclusive = small, poorly fitted or top-dose-only effect, or another doubt; inactive = no such curve, though single readings can be large; an effect the other way counts as inactive or inconclusive.

Assays:
[1] = target: Aldehyde dehydrogenase, mitochondrial (Homo sapiens) (UniProt P05091); assay: qHTS for Inhibitors of the Aldehyde Dehydrogenase Family (ALDH2) Primary screen (AID 2061308); also: nearly all actives have a fitted effect of over 55% in size
[2] = target: Retinaldehyde dehydrogenase 3 (Homo sapiens) (UniProt P47895); assay: qHTS for Inhibitors of the Aldehyde Dehydrogenase Family (ALDH1A3) Primary screen (AID 2061315)

SMILES | Potency [1] | Potency [2]
O=[S+]([O-])(c1ccc2c(c1)OCCO2)N1CCN([S+](=O)([O-])c2c(Cl)cc(Cl)cc2Br)CC1 | inactive | inactive
Cc1ccc(S(=O)(=O)Nc2ccccc2N2CCCCC2)s1 | inactive | inactive
CC(C)(C)c1ccc(NC(=O)c2cccs2)cn1 | inactive | inactive
COc1ccc(-c2ccc3ncnc(NCc4ccc(C)o4)c3c2)cc1OC | inactive | inactive
COc1cc2nc(N3CCN(C(=O)c4ccco4)C4CCCCC43)nc(N)c2cc1OC (stereo not drawn) | inactive | inactive
COc1ccc(OC)c(-c2nnc3n2N=C(c2c(OC)cccc2OC)CS3)c1 | inactive | inactive
O=c1cc(CN2CCCN(c3ccc(C(F)(F)F)cn3)CC2)nc2ccccn12 | inactive | inactive
Cc1csc(CNc2ncnc3ccc(-c4ccccc4Cl)cc23)c1 | inactive | inactive
CCOc1ccc(CCNC(=O)c2cc3sccc3n2Cc2ccccc2)c(F)c1OCC | inactive | inactive
Cc1ccnc(NC(=S)NC2CCCN(c3cccc(C(F)(F)F)c3)C2)c1 (stereo not drawn) | inactive | inactive
CC1=C[C@@H]2[C@H]3[C@@H]4O[C@@](C)(CC[C@H]4O)[C@H]3CC(=O)[C@]23C(=O)N[C@@H](CC(C)C)[C@@H]3[C@@H]1C | inactive | inactive
O=C1OC(c2ccccc2)(c2ccccc2)N2CCN(C(=O)NCc3ccc(F)cc3)CC12 (stereo not drawn) | inactive | inactive
Cc1ccccc1-c1nc(NCc2ccc(-c3cccnc3)cc2)c2ccccc2n1 | inactive | inactive
C/C=C(\C)C(=O)OC1C(C)C2(O)C(C=C(CO)CC3(O)C(=O)C(C)=CC32)C2C(C)(C)C12OC(=O)C(C)C (stereo not drawn) | inactive | inactive
CCCCNc1nc(C)nc2c1nc(-c1ccccc1)n2CCCN1CCCCC1C (stereo not drawn) | inactive | inactive
O=c1c2ccccc2nc2sc(NCc3ccc(Oc4ccccc4)cc3)nn12 | inactive | inactive
COc1cccc(C2c3c(ncn(-c4cccc(C#N)c4)c3=N)Oc3ccc4ccccc4c32)c1 (stereo not drawn) | inactive | inactive
CC1(C)CC[C@]2(C(=O)O)CC[C@]3(C)C(=CCC4[C@@]5(C)C[C@@H](O)[C@H](O)C(C)(C)C5CC[C@]43C)C2C1 (stereo partly drawn) | inactive | inactive
N#Cc1ccccc1CNc1nc2ncc(Br)cc2[nH]1 | inactive | inactive
O=C(c1ccccc1)N1CCN(c2nc(-c3cccs3)nc3ccccc23)CC1 | inactive | inactive
COc1cc(-c2ccc3ncnc(NCc4ccc(C)o4)c3c2)cc(OC)c1OC | inactive | inactive

SMILES | Potency [1] | Potency [2]
O=C(NCCc1nc2ccccc2n1CCOc1ccccc1F)C1CCCCC1 | inactive | inactive
CCNC(=O)c1ccc(-c2ccc3ncnc(NCc4nc(C)cs4)c3c2)o1 | inactive | inactive
COc1ccc(-c2nc3ccc(OC)cc3s2)cc1 | inactive | inactive
Cc1ccc(S(=O)(=O)NCCC(=O)Nc2nc(-c3ccccc3)cs2)cc1 | inactive | inactive
O=S(=O)(c1ccc2c(c1)OCCO2)N1CCN(S(=O)(=O)c2ccc(F)c(F)c2F)CC1 | inactive | inactive
Cc1cc(C)n2ncc(C(=O)N3CCCC3)c2n1 | inactive | inactive
O=C1CCc2cc(S(=O)(=O)Nc3ccc(F)cc3)ccc2N1 | inactive | inactive
Cc1cccc(-n2cnc3cc(C(=O)N4CCC(C#N)CC4)ccc32)c1 | inactive | inactive
CCN(CC)CCCC(C)n1c(-c2ccccc2)nc2c(NC3CCCCC3)nc(C)nc21 (stereo not drawn) | inactive | inactive
O=c1[nH]cnc2c1ncn2[C@H]1CC[C@@H](CO)O1 | inactive | inactive
Cc1ccc(S(=O)(=O)Nc2cc(Cl)cc(C(=O)Nc3nc(-c4ccccc4)cs3)c2)cc1 | inactive | inactive
CCCn1c(-c2ccc(F)cc2)nc2c(NCC(C)(C)CN(C)C)nc(C)nc21 | inactive | inactive
Cc1cc(N[S+](=O)([O-])c2ccc(NC(=O)Cc3nc4ccc(Cl)cc4[nH]3)cc2)no1 | inactive | inactive
Cn1nnnc1Sc1ncnc2scc(-c3cccc([N+](=O)[O-])c3)c12 | inactive | inactive
CCN1CCN(C(=O)CCN(CC(C)C)c2nc(-c3cccs3)nc3ccccc23)CC1 | inactive | inactive
Cc1ccc(NS(=O)(=O)c2ccc3c(c2)NC(=O)CO3)cc1C | inactive | inactive
C/C1=C\CCC2=CC(OC2=O)C(C)(C)/C=C/C1=O (stereo not drawn) | inactive | inactive
Cc1ccc(C(=O)NCC(=O)OC(C(=O)Nc2cc(C(F)(F)F)ccc2Cl)c2ccccc2)cc1 (stereo not drawn) | inactive | inactive
Fc1ccc(-c2nnc(CCCCSc3nnc(-c4cccc5ccccc45)o3)o2)cc1 | inactive | inactive
COc1ccc(NS(=O)(=O)c2ccc3c(c2)CCC(=O)N3)cc1 | inactive | inactive
CCCCNc1nc(C)nc2c1nc(-c1ccccc1)n2CCN1CCCCC1 | inactive | inactive

SMILES | Potency [1] | Potency [2]
O=C(Nc1nnc(-c2ccncc2)s1)Nc1cc(C(F)(F)F)ccc1F | inactive | inactive
Fc1ccc(CNc2nc(-c3ccccc3C(F)(F)F)nc3ccccc23)cc1 | inactive | inactive
Clc1cccc(-c2nc(-c3ccc(-c4nn[nH]n4)cc3)no2)c1 | inactive | inactive
C[C@H](N)C(=O)Nc1ccc(Cl)cc1C(=O)c1ccc[nH]1 | inactive | inactive
CC(=O)Nc1ccc(CNc2ncnc3ccc(-c4c(C)noc4C)cc23)cc1 | inactive | inactive
CCOc1ccccc1-c1nnc2n1N=C(c1cc(OC)ccc1OC)CS2 | inactive | inactive
Cc1cccc(CNc2ncnc3ccc(-c4cccc(C)c4)cc23)c1 | inactive | inactive
O=C1Cc2cc(S(=O)(=O)N3CCN(c4cccc(C(F)(F)F)c4)CC3)ccc2N1 | inactive | inactive
Cc1ccc(N[S+](=O)([O-])c2cc3c(cc2Cl)CCC(=O)N3)cc1Br | inactive | inactive
N#Cc1nc(Nc2cc(F)cc(Cl)c2)nc(NC2CCCC2)n1 | inactive | inactive
CC(C)C1=CC2=CCC3[C@](C)(CCC[C@@]3(C)C(=O)O)C2CC1O (stereo partly drawn) | inactive | inactive
O=C(Nc1ccc(Cl)c(C(F)(F)F)c1)Nc1nnc(-c2cccnc2)s1 | inactive | inactive
CC(C)(NC(=O)Nc1ccccc1Cl)C(=O)N1CCC(C(=O)O)CC1 | inactive | inactive
O=C(O)c1ccc(-c2noc(-c3cccc(Cl)c3)n2)cc1 | inactive | inactive
CCN1CCN(Cc2ccc(C(=O)Nc3ccc(C)c(Oc4ccc5c(c4)CC(=O)N5)c3)cc2C(F)(F)F)CC1 | inactive | inactive
COc1cc(O)c(C(CC(=O)N2CCCCC2)c2ccc(C)cc2)c(OC)c1 (stereo not drawn) | inactive | inactive
COc1cccc(CC(=O)Nc2nc(-c3ccc4c(c3)CCN4C(=O)c3ccccc3C)c(C)s2)c1 | inactive | inactive
CC1CN(c2cc3c(cc2F)c(=O)c(C(=O)O)cn3-c2ccc(F)cc2F)CCN1 (stereo not drawn) | inactive | inactive
O=C(Nc1ccc(O)c2ncccc12)c1ccccc1F | inactive | inactive
O=C(Nc1ccc(-n2cncn2)c(C(F)(F)F)c1)Nc1nnc(-c2ccncc2)s1 | inactive | inactive
CCC1CCCN(C(=O)CC(c2ccc3c(c2)OCO3)c2c(O)cc(OC)cc2OC)C1 (stereo not drawn) | inactive | inactive

SMILES | Potency [1] | Potency [2]
CCC(OC(=O)c1ccc(S(C)(=O)=O)c([N+](=O)[O-])c1)C(=O)NC1C2CC3CC(C2)CC1C3 (stereo not drawn) | inactive | inactive
CCN(CC)C(=O)c1cc(S(=O)(=O)Cc2ccccc2)c(N2CCC(c3ccccc3)CC2)cc1N(CC)CCN(C)C | inactive | inactive
Brc1cnc2nc(SCc3ccccc3)[nH]c2c1 | inactive | inactive
O=C(Nc1nc(-c2ccccc2)cs1)c1ccncc1NS(=O)(=O)c1cccnc1 | inactive | inactive
Cc1cc(C)nc(Nc2nnc(N3CCN(c4cccc(C(F)(F)F)c4)CC3)s2)c1 | inactive | inactive
NC(=O)C1CCN(c2nc(-c3cccc(Cl)c3)cs2)CC1 | inactive | inactive
Cc1ccnc(NC(=S)N2CCN(c3cccc(C(F)(F)F)c3)C2)c1 | inactive | inactive
Cc1cc2c(s1)c1cnn(Cc3c(F)c(F)c(C(F)(F)F)c(F)c3F)c(=O)c1n2C | inactive | inactive
COc1ccc(C2Nc3ccccc3C(=O)N2Cc2cccc(Cl)c2)cc1COc1ccc(NC(C)=O)cc1 (stereo not drawn) | inactive | inactive
CC(C)Oc1ccc(C(=O)Nc2ccc(-c3nc4ccccc4[nH]3)cc2)cc1 | inactive | inactive
CC(=O)Nc1sc2c(c1Br)CCNC2 | inactive | inactive
O=C(OCC#CCSc1nnc(-c2cccc3ccccc23)o1)c1sccc1Cl | inactive | inactive
Cc1cc2c(s1)c1cnn(Cc3c(F)c(F)c(C)c(F)c3F)c(=O)c1n2C | inactive | inactive
Cc1c([S+](=O)([O-])N2CCN([S+](=O)([O-])c3c(F)cccc3F)CC2)sc2ccc(Cl)cc12 | inactive | inactive
CCOc1ccc(CCNC(=O)c2cc3ccccc3n2Cc2cc(C)cc(C)n2)cc1OCC | inactive | inactive
COc1cc(C(=O)NC(=S)Nc2cccc(NC(=O)c3ccccc3)c2)cc(OC)c1OC | inactive | inactive
COCOC1CCC(C(=O)Nc2ccc([S+](=O)([O-])Nc3nccs3)cc2)CC1 (stereo not drawn) | inactive | inactive
C/C=C/c1ccc2c(c1)[C@@H](C)[C@H](c1ccc(O)cc1)O2 | inactive | inactive
CCc1ccccc1C(=O)N1CCc2cc(-c3nc(NC(=O)Cc4ccc5c(c4)OCO5)sc3C)ccc21 | inactive | inactive
O=C(Nc1ccc(S(=O)(=O)Nc2nccs2)cc1)[C@@H]1CC[C@H](C(=O)c2ccccc2)C1 | inactive | inactive
O=C(Nc1ncc(Cc2ccc(C(F)(F)F)cc2)s1)c1ccc(-c2ccccc2)o1 | inactive | inactive
